S16 F2sN tox: S16 Schwann cell cytotoxicity | S16 Pmp22-F2sN Schwann cells viability, CellTiter-Glo, 24 h | Potency, µM (highest dose often 57.5 µM), without a hit: at the highest dose activity change, negative = cytotoxicity, actives largely listed as cytotoxic | 43,000 compounds, 0.48% hits | AID 1508642; further: nearly all actives have a fitted effect of over 65% in size
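CellTiter-Glo counter-screen, qHTS, 1536-well. Cells: S16(c9) Pmp22-F2sN, 500-1,000/well in DMEM + 10% FBS. Cpd 23 nL pin transfer, 24 h, 37C/5% CO2. Read: luminescence, CCD imager.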
mTORC1 inh: inhibitors of mTORC1 signaling in Tsc2-/- p53-/- MEF cells | Tsc2-/- p53-/- MEF, phospho-rpS6 immunofluorescence/PI, 24 h | 44,000 compounds, 0.78% hits | Potency, µM (highest dose often 38.3 µM), for the others: at the highest dose activity change, negative = inhibition, usual class: inhibitors;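 further: plate controls were DMSO for no effect and rapamycin for full effect; nearly all actives have a fitted effect of over 50% in size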
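Immunofluorescence of rpS6 phosphorylation in Tsc2-/-, p53-/- MEFs after 24 h compound exposure, normalized to propidium iodide signal. Activity is expressed as % positive cells, thresholded with 7.5 nM rapamycin.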
p53null 32C kill: selectivity test: cytotoxicity in p53 null cells, permissive temperature; H1299-neo p53 null cells, ATP luminescence, 24 h, 32C; Potency, µM (titrated, usually from 46.1 µM), for inactives: at the top dose activity change, negative = cytotoxicity, actives largely listed as cytotoxic; 55,000 compounds, 0.62% hits;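 further: 0% = DMSO only and -100% = full killing by 100 µM tamoxifen; nearly all actives have a fitted effect of over 55% in size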
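H1299-neo (p53-null) cells, 600/well, were pre-incubated overnight at 37C, then exposed to compounds at up to 46 uM for 24 hr at 32C. Viability was measured as ATP content by luminescence, and AC50 values came from Hill fits.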
p53null 39C tox: p53 null cell cytotoxicity, nonpermissive temperature | H1299 p53-null (neo) cells, 39C, ATPlite viability, 24 h | 55,000 compounds, 0.97% hits | AID 904 | Potency, µM (highest dose often 46.1 µM), without a hit: at the top dose activity, negative = cell killing, hits mostly cytotoxic;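 further: 0% = DMSO only and -100% = full killing by 100 µM tamoxifen; nearly all actives have a fitted effect of over 50% in size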
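Concentration-response (up to 46 uM) was run for 24 h at the nonpermissive 39C on H1299-p53A138V or H1299-neo cells. ATP content was measured with ATPlite luminescence. AC50 values were Hill-modeled after normalizing between DMSO and 100 uM tamoxifen killing.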
PMP22 txn: PMP22 gene transcription modulation; S16 Pmp22-F2sN Schwann cells (luciferase reporters placed in the Pmp22 gene), FLuc/NLuc coincidence luminescence, 24 h; Potency, µM (series often up to 57.5 µM), for inactives: at the top dose activity change, negative = inhibition, most hits filed as inhibitors; 43,000 compounds, 2% hits; AID 1508649; active means clear falling dose curves in both reporters; inconclusive means both reporters move, but less clearly or upward; inactive means either reporter flat; the % is the NLuc reporter signal
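Transcriptional readout in edited S16(c9) cells: two luciferases reported from the Pmp22 locus, measured in turn after 24 h compound incubation.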
An asterisk follows results filed as active; ? = inconclusive; · = not tested or not shown; [ ] = remark or other dose. Compounds with a hit are over-represented: about 3.2% of the library has one in this group of screens. Unless noted, the call rests on the fitted dose curve; in most records, active means well fitted curve in the direction sought with a large enough effect; inconclusive means small, poorly fitted or top-dose-only effect, or another doubt; inactive means no such curve, though single readings can be large; an effect the other way counts as inactive or inconclusive. Unless noted, on the % scale 0 is the no-effect control and ±100 the full control effect; potency means the concentration at half of the fitted maximal effect.

SMILES | S16 F2sN tox | mTORC1 inh | p53null 32C kill | p53null 39C tox | PMP22 txn
Fc1ccc(C2=CC(c3ccc(F)cc3)n3c(nc4ccccc43)N2)cc1 (stereo not given) | 1% | -2% | 13µM* | 10µM* | ?
COc1ccc(CCNC(=O)C(=O)NCC(c2ccco2)S(=O)(=O)c2cccs2)cc1 (stereo not given) | -4% | -6% | 0% | 2% | 3%
COc1ccc(OC)c(NC(=O)CSC2=Nc3ccccc3C3=NC(CCC(=O)NCc4ccccc4)C(=O)N23)c1 (stereo not given) | ? | -1% | 0% | -4% | 12µM*
CC(NC(=O)C(NC(=O)C1CCCN1C(=O)OC(C)(C)C)C(C)C)C(N)=O (stereo not given) | · | · | -1% | -3% | ·
COC(=O)c1cc2sc(Cl)cc2n1Cc1cc(C)ccc1C | 6% | -3% | 4% | -2% | -29%
Cc1ccc(-c2cc(-c3ccccc3C)[nH]n2)c(O)c1 | · | · | 13µM* | -96% | ·
Cc1cc(-c2ccc(C)c(S(=O)(=O)N3CCN(c4cccc(C(F)(F)F)c4)CC3)c2)on1 | 0% | 5% | -4% | 6% | -9%
CCCCN(CC)CCNC(=O)C1CCN(c2nnc(C)c3c(C)n(-c4ccc(C)cc4)nc23)CC1 | ? | 15µM* | 19% | -21% | ?
O=C(/C(C=Nc1ccc(Br)cc1)=C(/O)c1ccco1)C(F)(F)F | · | · | 5µM* | ? | ·
COc1ccc(CC(=O)Nc2sc3c(c2C(=O)Nc2ccccc2)CCCCC3)cc1 | ? | 4.6µM* | -8% | ? | ?
Cc1ccc(-n2c(SCc3ccccc3F)nc3[nH]ncc3c2=O)cc1C | ? | -10% | 1% | 11% | ?
COc1ccc(CCCC(=O)O)c(C)c1 | · | · | 12% | 1% | ·
Cc1cccc(N2CCN(C(=O)Cn3c(C)c4cnn(-c5ccccc5)c(=O)c4c3C)CC2)c1C | ? | 5% | 19% | 7% | 12µM*
CCc1ccccc1NC(=O)C(=O)NCCc1sc(-c2cccc(F)c2)nc1C | 9% | 1% | -6% | -7% | ?
COc1cccc(-n2cc(C(=O)Nc3cc(C)c(Cl)cc3OC)c3ccccc3c2=O)c1 | -9% | -3% | 0% | -3% | -7%
CCCCN(CCCNC(=O)c1cc(Nc2cccc(SC)c2)nc2ccccc12)Cc1ccccc1 | ? | 16µM* | -19% | 5.6µM* | ?
Cc1ccc(-c2noc(CSc3nnc(C)n3-c3ccc(F)cc3)n2)cc1 | -9% | -6% | -7% | -11% | -25%
COc1cccc(-n2c(=O)[nH]cc(C(=O)Nc3ccc4c(c3)OCCO4)c2=O)c1 | · | · | 18% | 21% | ·
CCN1CCc2c(sc(-n3cccc3)c2C(C)NC(=O)Nc2ccc(Br)cc2)C1 (stereo not given) | -1% | -3% | -2% | -9% | ?
Cc1ccc(NC(=O)CSc2nc(-c3ccc(F)cc3)nc3c2Cc2c(CO)cnc(C)c2O3)cc1C | 0% | -1% | -7% | ? | 9%
CCOc1ccc(NC(=O)c2ccc(N)cc2)cc1 | · | · | 11µM* | ? | ·
COc1cc(NC(=O)CC2C(=O)OCCN2Cc2ccccc2)cc(OC)c1 (stereo not given) | 0% | -15% | · | · | -25%
COCCCNC(=O)c1oc2c(c1C)-c1nn(Cc3cccc(Cl)c3)cc1CC2 | ? | 7% | 20% | 18µM* | ?
Cc1cc(N2CCN(C)CC2)nc2ccc(NC(=O)c3ccc(C(C)(C)C)cc3)cc12 | ? | 5.8µM* | 25µM* | 13µM* | ?
Cc1cc(C)cc(NC(=O)c2cnn(-c3ccc(C)c(C)c3)c2C2CCNCC2)c1 | ? | 7.4µM* | 19% | -10% | ?
SMILES | S16 F2sN tox | mTORC1 inh | p53null 32C kill | p53null 39C tox | PMP22 txn
CCCCOC(=O)c1cccc(NC(=O)c2cc3ccccc3o2)c1 | -15% | 17% | 10µM* | 13µM* | ?
Cc1ccc(/C=C/C(=O)Nc2ccccc2C(N)=O)o1 | ? | -1% | 13µM* | 10µM* | -6%
COc1ccc(C2CC(=O)c3cc(-c4nc(-c5cccc(Cl)c5)cs4)c(=O)[nH]c3C2)cc1 (stereo not given) | 0% | 5% | 1% | -24% | ?
CCCCN(C)CC(O)Cn1cc(/C=C/C(=O)c2ccc(OCC)cc2)c2ccccc21 (stereo not given) | ? | ? | ? | 5µM* | ?
Cc1ccc(C)c(CSc2cn(CCNC(=O)c3ccccc3F)c3ccccc23)c1 | -3% | 7% | · | · | ?
CC(C)Cn1c(/C=C/c2ccc(F)cc2)nc2ccccc21 | ? | -20% | 11µM* | 7.9µM* | ?
CC(=O)N1CCCC1c1nc2ccccc2n1Cc1cccc(C)c1 (stereo not given) | 9% | -6% | -3% | -7% | 35%
COC(=O)c1c(SCC(=O)Nc2cc(OC)cc(OC)c2)[nH]c2ccc(C)cc2c1=O | ? | -11% | ? | 3.2µM* | -6%
Nc1c(C(=O)NCc2ccc(Cl)cc2)sc2nc(-c3ccc(F)cc3)ccc12 | 2% | -23% | 17% | 2% | ?
COc1ccc(-c2nc3ccccc3o2)cc1NC(=O)COc1cc(C)cc(C)c1 | 6% | -2% | -4% | 23% | -6%
COC(=O)c1ccc(CSc2nc3c([nH]c4ccccc43)c(=O)n2-c2cccc(OC)c2)o1 | -7% | -9% | 13% | 14% | -24%
Cc1ccc(S(=O)(=O)Nc2cccc(-c3ccc(N4CCCCC4)nn3)c2)s1 | -17% | 3% | 13µM* | 13µM* | -14%
CCc1ccc(NC(=O)c2cc3ccccn3n2)cc1 | -18% | -12% | 10µM* | 7.9µM* | 3%
C=CCc1c(C)nc2nc(SCC(=O)Nc3ccc(C)c(C)c3)nn2c1C | ? | 10µM* | -6% | -4% | ?
Cc1ccc(-n2ncc3c(NC4CCCC4)ncnc32)cc1 | -16% | 5% | 7.9µM* | ? | 1%
Cc1ccc(NC(=O)c2nnn(Cc3cccc(C(F)(F)F)c3)c2N)c(C)c1 | ? | ? | -3% | 37% | 6µM*
CCS(=O)(=O)c1ncc(Cl)c(C(=O)N2CCN(c3cccc(Cl)c3)CC2)n1 | 4.5µM* | 2.6µM* | ? | 3.2µM* | ?
CCc1ccc(NC(=O)CSc2cn(CC(=O)N3CCCC3)c3ccccc23)cc1 | 6% | -4% | -8% | -8% | -26%
Cc1ccc(C2c3c(-c4ccccc4O)n[nH]c3C(=O)N2CCCO)cc1 (stereo not given) | -5% | ? | 7% | 11% | -16%
CCc1ccc2nc(N3CCC(C(=O)O)CC3)sc2c1 | -3% | -1% | 7.9µM* | 5µM* | 24%
Clc1ccc(-c2nnn3c2nc(NCc2ccc4c(c2)OCO4)c2ccccc23)cc1 | 9% | -7% | 0% | -13% | ?

Compound activity: PubChem BioAssay, National Center for Advancing Translational Sciences (NCATS)
